Source: PubChem BioAssay AID1159580 (chemical genetic matrix, 2015)
Screen size: about 5,500 compounds; about 2,000 (36%) were called active. Not shown: some 18% with an inconclusive outcome. The list shows a part of the results. A number with no mark means an inactive call. No stated cut-off is given here; in the data, active means normalized growth mostly below about 0.91 (no sharp cut-off); inconclusive means no clear call, values can overlap the other calls; inactive means mostly above about 0.92.

Assay: chemical genetic growth profiling, strain panel (AID 1159580);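 further: tested at 20 µM; growth read once vehicle control cultures reached saturation at 30 °C; 1 = growth at the plate median or of vehicle wells; lower values mean less growth of the strain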
Conditions: S. cerevisiae deletion strains, growth OD

`Cc1ccc(-c2nn(-c3ccccc3)c(=O)c3ccccc23)cc1C` gave a normalized growth (locus YAL013W, strain DEP1, hits give low values) of 0.953, a normalized growth (locus YBR229C, strain ROT2, hits give low values) of 0.968 and a normalized growth (locus YCL061C, strain MRC1, hits give low values) of 0.967. The normalized growth (locus YDL101C, strain DUN1, hits give low values) was 0.957, the normalized growth (locus YDR150W, strain NUM1, hits give low values) was 0.978 and the normalized growth (locus YEL061C, strain CIN8, hits give low values) was 0.908 (active). For the same compound, the normalized growth (locus YGR078C, strain PAC10, hits give low values) was 0.955, the normalized growth (locus YGR229C, strain SMI1, hits give low values) was 0.984 and the normalized growth (locus YHR030C, strain SLT2, hits give low values) was 0.504 (active). It also gave a normalized growth (locus YHR087W, strain rtc3, hits give low values) of 0.922, a normalized growth (locus YJL187C, strain SWE1, hits give low values) of 0.979 and a normalized growth (locus YJR043C, strain POL32, hits give low values) of 0.998. For the same compound, the normalized growth (locus YJR075W, strain HOC1, hits give low values) was 0.908, the normalized growth (locus YKL190W, strain CNB1, hits give low values) was 0.977 and the normalized growth (locus YLR039C, strain RIC1, hits give low values) was 0.634 (active). For the same compound, the normalized growth (locus YLR058C, strain SHM2 (second series), hits give low values) was 0.967, the normalized growth (locus YLR085C, strain ARP6, hits give low values) was 0.736 (active) and the normalized growth (locus YLR262C, strain YPT6, hits give low values) was 0.629 (active). For the same compound, the normalized growth (locus YML094W, strain GIM5, hits give low values) was 0.922, the normalized growth (locus YMR219W, strain ESC1, hits give low values) was 0.962 and the normalized growth (locus YMR263W, strain SAP30, hits give low values) was 0.937. It also gave a normalized growth (locus YNL153C, strain GIM3, hits give low values) of 0.992, a normalized growth (locus YNL298W, strain CLA4 (second series), hits give low values) of 0.936 and a normalized growth (locus YNL322C, strain KRE1, hits give low values) of 0.964. For the same compound, the normalized growth (locus YNR030W, strain Alg12, hits give low values) was 0.918, the normalized growth (locus YOL006C, strain TOP1, hits give low values) was 0.804 and the normalized growth (locus YPL055C, strain LGE1, hits give low values) was 0.928. For the same compound, the normalized growth (locus YPL241C, strain CIN2, hits give low values) was 0.917 and the normalized growth (locus YPR135W, strain CTF4, hits give low values) was 0.612 (active).
